Records with an inconclusive call do not appear. Activity calls are given as the source filed them. Calls come from the whole dose curve; as a rule, active = well fitted curve in the direction sought with a large enough effect; inconclusive = small, poorly fitted or top-dose-only effect, or another doubt; inactive = no such curve, though single readings can be large; an effect the other way counts as inactive or inconclusive.
Assays:
[1] = test system: CRL-7250; test: Cytotoxic Profiling of Annotated Libraries Using Quantitative High-Throughput Screening (AID 1296008); conditions: Five cell lines viability, CellTiter-Glo ATP luminescence, 48-72 h; max response: active compounds read low; note: nearly all actives have a fitted effect of over 60% in size; for max response: % is set by controls: 0 for no effect and ±100 for the full control effect
Procedure, shortened: (§1)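 Cytotoxicity was measured as CellTiter-Glo ATP luminescence, read after 10 min at room temperature. Compound treatment of the cells lasted 48 or 72 hr at 37 degrees Celsius in a qHTS format.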

[2] = test system: HEK293; test: as above; conditions: Five cell lines viability, CellTiter-Glo ATP luminescence, 48-72 h; max response: active compounds read low
Procedure, shortened: as §1

[3] = test system: HaCat; test: as above; conditions: Five cell lines viability, CellTiter-Glo ATP luminescence, 48-72 h; max response: active compounds read low
Procedure, shortened: as §1

[4] = test system: C33A; test: Primary qHTS to identify gynecologic anti-cancer compounds using libraries of approved drugs and bioactive compounds (AID 1345084); conditions: Gynecologic cancer cell panel viability, ATPlite luminescence, 48 h; series mostly up to 57.5 µM; note: nearly all actives have a fitted effect of over 55% in size; for activity change, negative = cytotoxicity: % is set by controls: 0 for no effect and ±100 for the full control effect
Procedure, shortened: (§2)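 Luminescence from the ATPlite ATP-monitoring reagent indicates viable cell number; lower signal means cytotoxicity. Cells received compound 16 h after seeding and were exposed for 48 h across five concentrations.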

[5] = test system: CAOV3; test: as above; conditions: Gynecologic cancer cell panel viability, ATPlite luminescence, 48 h; series mostly up to 57.5 µM
Procedure, shortened: as §2

[6] = test system: CASKI; test: as above; conditions: Gynecologic cancer cell panel viability, ATPlite luminescence, 48 h; series mostly up to 57.5 µM
Procedure, shortened: as §2

[7] = test system: Es-2; test: as above; conditions: Gynecologic cancer cell panel viability, ATPlite luminescence, 48 h; series mostly up to 57.5 µM
Procedure, shortened: as §2

[8] = test system: HeLa; test: as above; conditions: Gynecologic cancer cell panel viability, ATPlite luminescence, 48 h; series mostly up to 57.5 µM
Procedure, shortened: as §2

[9] = test system: Hek293T; test: as above; conditions: Gynecologic cancer cell panel viability, ATPlite luminescence, 48 h, control line for the selectivity index; series mostly up to 57.5 µM
Procedure, shortened: as §2

[10] = test system: NIH3T3; test: Cytotoxic Profiling of Annotated Libraries Using Quantitative High-Throughput Screening (AID 1296008); conditions: Five cell lines viability, CellTiter-Glo ATP luminescence, 48-72 h; max response: active compounds read low; note: nearly all actives have a fitted effect of over 60% in size; for max response: % is set by controls: 0 for no effect and ±100 for the full control effect
Procedure, shortened: as §1

[11] = test system: JEG-3; test: Primary qHTS to identify gynecologic anti-cancer compounds using libraries of approved drugs and bioactive compounds (AID 1345084); conditions: Gynecologic cancer cell panel viability, ATPlite luminescence, 48 h; series mostly up to 57.5 µM; note: nearly all actives have a fitted effect of over 55% in size; for activity change, negative = cytotoxicity: % is set by controls: 0 for no effect and ±100 for the full control effect
Procedure, shortened: as §2

[12] = test system: PA-1; test: as above; conditions: Gynecologic cancer cell panel viability, ATPlite luminescence, 48 h; series mostly up to 57.5 µM
Procedure, shortened: as §2

[13] = test system: SKOV3; test: as above; conditions: Gynecologic cancer cell panel viability, ATPlite luminescence, 48 h; series mostly up to 57.5 µM
Procedure, shortened: as §2

[14] = test system: OV90; test: as above; conditions: Gynecologic cancer cell panel viability, ATPlite luminescence, 48 h; series mostly up to 57.5 µM
Procedure, shortened: as §2

[15] = test system: HACAT; test: qHTS assay to identify novel small-molecules to repurpose for Merkel cell carcinoma treatment (AID 1296009); conditions: MCC and control cell lines, CellTiter-Glo viability, 72 h; at 44.8 µM (top of the series) unless noted; note: nearly all actives have a fitted effect of over 60% in size
Procedure, shortened: (§3)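 After compound transfer in DMSO, plates were kept 72 hr at 37 degree celsius. Luminescent ATP signal from CellTiter-Glo served as viability measure, normalized against DMSO and no-cell controls.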

[16] = test system: NIH3T3; test: as above; conditions: MCC and control cell lines, CellTiter-Glo viability, 72 h; series mostly up to 44.8 µM
Procedure, shortened: as §3
Potency is the fitted concentration of half-maximal effect.

CC(C)C[C@@H]1NC(=O)[C@@H](Cc2ccccc2)NC(=O)C(CCCCCC(=O)C2CO2)NC(=O)[C@@H]2CCCCN2C1=O (stereo not given in full)
active: Potency [1] 3.55 µM | Potency [2] 2.82 µM | Potency [3] 3.17 µM | Potency [6] 0.708 µM | Potency [7] 2.24 µM
inactive: Potency [4] | Potency [5] | Potency [8] | Potency [9]

C#CC(=O)N(c1ccc(OC)cc1OC)C(C(=O)NCC(=O)OCC)c1cccs1 (stereo not given)
active: Potency [1] 0.206 µM | Potency [2] 0.259 µM | Potency [10] 0.164 µM | Potency [4] 5.01 µM | Potency [5] 1.78 µM | Potency [6] 22.4 µM | Potency [7] 1.41 µM | Potency [11] 15.8 µM | Potency [12] 1.58 µM | Potency [13] 3.16 µM

COC1CC/C=C(\C)C(=O)Nc2cc(O)cc(c2)CC(C)CC(OC)C(O)C(C)/C=C(\C)C1OC(N)=O (stereo not given)
inactive: Potency [7] | Potency [8]
active: Potency [1] 3.17 µM | Potency [2] 2.52 µM | Potency [3] 7.09 µM | Potency [14] 8.91 µM

O=C1C(Cc2ccc(O)cc2)N2C(=O)CCN(C(=O)NCc3ccccc3)C2CN1Cc1cccc2ccccc12 (stereo not given)
active: Potency [1] 4.61 µM | Potency [2] 4.11 µM | Potency [3] 5.8 µM | Potency [7] 8.91 µM | Potency [13] 20 µM
inactive: Potency [6] | Potency [11]

Fc1ccc(-c2nc(C3CCNCC3)sc2-c2ccnc(NC3CC3)n2)cc1
inactive: outcome [1] | Potency [4] | Potency [9] | Potency [14]
active: Potency [2] 1.64 µM | Potency [3] 5.17 µM

N#Cc1ccc(O[C@@H]2c3ccccc3C[C@H]2N2CCC[C@@H](N)C2)c(Cl)c1
inactive: max response [1] -27.9% | outcome [3] | outcome [15] | Potency [4] | Potency [8] | Potency [9] | Potency [11] | Potency [14] | Potency [12]
active: Potency [2] 20.6 µM

Cc1noc(-c2ccc(-c3ccc(CC(=O)O)cc3)cc2)c1NC(=O)O[C@H](C)c1ccccc1Cl
inactive: max response [1] -11.1% | max response [2] -3.72% | Potency [4] | Potency [5] | Potency [6] | Potency [7] | Potency [8] | Potency [9] | Potency [11] | Potency [14] | Potency [12] | Potency [13]
active: Potency [10] 7.31 µM

CC(C)S(=O)(=O)NC[C@H](C)c1ccc(-c2ccc(CCNS(C)(=O)=O)cc2)cc1
active: Potency [1] 4.61 µM | Potency [2] 5.8 µM | Potency [9] 8.91 µM | Potency [13] 17.8 µM
inactive: max response [3] 2.78% | Potency [5] | Potency [7] | Potency [8] | Potency [11] | Potency [12]

COC1CC(O[C@H]2CC[C@]3(C)C4CC[C@]5(C)C(C6=CC(=O)OC6)=CCC56OC46CC[C@@H]3C2)OC(C)C1O[C@@H]1O[C@H](CO[C@@H]2O[C@H](CO)[C@@H](O)[C@H](O)[C@H]2O)[C@@H](O)[C@H](O)[C@H]1O (stereo not given in full)
inactive: outcome [10] | outcome [16] inactive [at 9.27 µM] | activity change, negative = cytotoxicity [6] -27.8% [at 11.6 µM]
active: Potency [1] 1.55 µM | Potency [2] 1.74 µM | Potency [4] 2.82 µM | Potency [7] 3.16 µM | Potency [8] 3.55 µM | Potency [9] 2.82 µM | Potency [12] 3.98 µM | Potency [13] 3.16 µM

CC[C@@H](C)Nc1cc(C(=O)NC2CC3CC[C@@H](C2)N3c2ccc(C(=O)C3CC3)cn2)c(C)cc1C(N)=O (stereo not given in full)
active: Potency [1] 0.231 µM | Potency [2] 0.0517 µM | Potency [3] 0.092 µM | Potency [16] 0.184 µM | Potency [5] 0.794 µM | Potency [9] 0.316 µM | Potency [14] 0.316 µM | Potency [12] 0.316 µM

CNC(=O)[C@@H](c1ccccc1)N1CCc2cc(OC)c(OC)cc2[C@@H]1CCc1ccc(C(F)(F)F)cc1
inactive: max response [1] -4.36% | max response [10] -22.6% | Potency [4] | Potency [5] | Potency [6] | Potency [7] | Potency [8] | Potency [9] | Potency [11] | Potency [14] | Potency [12] | Potency [13]
active: Potency [2] 16.4 µM

Cc1csc2c(N[C@@H](C)CN3CCN(S(=O)(=O)c4ccc(Cl)c(Cl)c4)CC3)ncnc12
active: Potency [1] 0.259 µM | Potency [2] 0.366 µM | Potency [3] 2.91 µM
inactive: Potency [5] | Potency [8] | Potency [11] | Potency [12]

COc1cc(CCC2=NN=C(NC(=O)c3ccc(N4C[C@@H](C)N[C@@H](C)C4)cc3)C2)cc(OC)c1
active: Potency [1] 10.3 µM | Potency [2] 18.4 µM | Potency [8] 20 µM | Potency [13] 12.6 µM
inactive: max response [3] -66.4%

COc1cc(NC(=O)c2cccc(-n3cc(NC(=O)Nc4cccc(C)c4)cn3)c2)cc(OC)c1OC
active: Potency [2] 9.2 µM
inactive: outcome [1] | max response [3] 3.54% | Potency [14] | Potency [12]

C=C1CC2OC(=O)C(=C)C2C(OC(=O)/C(C)=C\C)CC2(C)OC1=CC2=O (stereo not given)
inactive: Potency [6] | Potency [8] | Potency [14]
active: Potency [1] 14.3 µM | Potency [2] 2.86 µM | Potency [10] 12.8 µM | Potency [4] 11.2 µM | Potency [7] 10 µM | Potency [13] 11.2 µM

Cc1nnc(C[C@@H]2C=C(c3ccc(Cl)cc3)c3ccccc3-n3c(C)nnc32)o1
active: Potency [1] 0.651 µM | Potency [2] 1.16 µM | Potency [7] 12.6 µM | Potency [14] 20 µM
inactive: max response [3] -1.46% | Potency [6]

Fc1ccc2[nH]ccc2c1-c1nc(N2CCOCC2)c2sc(CN3CCN(CC4CC4)CC3)cc2n1
inactive: max response [1] -20.6% | Potency [7] | Potency [8]
active: Potency [2] 18.4 µM | Potency [11] 20 µM
